What follows are sequences tested on VDR:RXRa (NR concentration 270 nM, RXRa partner concentration 90 nM) (assay: PBM binding z-score (relative to random genomic background probes); higher = stronger binding; sequences stand for … in GC…GCGATTGACAGCGTAGAATGAAGG).
Experimental: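 Protein-binding microarray (Agilent 4x180K custom design, double-stranded 60-nt probes: 5' GC cap, 34-nt variable region, 24-nt constant primer region; full probe sequence given). Purified or IVT nuclear receptor:RXRα heterodimers (3:1 NR:RXRα, mostly 270:90 nM) or homodimers were incubated for 1 h in PBS with 2% milk and no ligand, then detected with Alexa488 antibodies. Fluorescence from o1-orientation probes (~5 replicates averaged) was converted to z-scores against 500 random hg19 background probes. Variable regions are seed direct-repeat (DR0–DR5) sites, all their single-nucleotide variants and half-site ablations.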

Sequence	PBM binding z-score
GCAGACAGGTGAAACGCTGGTAACTCAGGGTGGC	-0.466
TCTGCTAGGTCAGTCGGTCAGCTAACGAGCTGCC	0.139
TCTGCTAGTTCAACGATGGTCAGCTAATCTGCTA	0.196
CGAACTAGGTCATCCGGGACAGTGAATACATTGA	4.04
CCTACTGGGCCAAAGGTCATTGCTTCCAATGCTC	4.47
AGTCAAAGTTCAGGACGAGGTGACGTAAAGCACG	3.27
TCTCGTTGGTCACGGAGGTCACACACGACGGGTA	5.96
CAAACTATGTCAAGAGGTCAAAGTCCGCTTCCCG	5.15
CGTCCAAGGTCAAGGTCAGTGACAGAGACTCGAA	4.83
CCTACTGGGCCATCAGGTTATTGATATCAACGTT	0.0822
TCGAGTATGTTACCAATGGGGCATTCAGCTTTCT	-0.0704
ACTAGTTGGTCAGCTGAGGTCGCACACAATTCGG	2.2
GGAACGACGGCATTCGAGTTGATAGCATGGCGAT	-0.42
ACTATTAGTTGGGACGAGGGCAACCGATAGGTTG	0.564
CGTCTAAGTTCAACTAAGGTAACGTAAAGCACGC	4.12
CGTCCAAGGTCAGAAGGTCAGTGAAAGCGACGTG	4.14
ATATGTAGGTTACATTCGGGTCATTCAGGCTATG	4.24
CAAACTAGGACAAGAGGTCAAAGTCCGCTTCCCG	5
ACTACAGGGTCACTAGGCCAGAGTAGGTACGAAT	3.76
CCTCGGAGGACAGAAGGTCAGAGCGGTCCGCTTT	1.83

Sequence	PBM binding z-score
TCTCGCAGGACACGAAGGTCAGAGCTTTCCAGAG	1.57
AGATGTAGGTTAGCTGGGGTCATTCAGACTAGGC	5.98
GCTTACGGGTCAAAGGTTATAGCATGAATAGAAT	5.86
ATATGTAGGTAAAGGGTCATTCAGGTTGGTTCGC	5.54
TCATATAGGTAAATGCTAGGCGAAAGTCCGATCT	0.812
ATCTCTAGGTAACACTCAGTTCAGTGAAGAACGC	1.97
TAGTCTAGGTCATTGGGCCAGTATAGTACGCATC	2.5
CCTTACGGGTCACTCCAGGTTAGAGCATCGGAGT	3.65
TCTTGTAGATCAAGCAGTTTAAGAAAGCCTGAGT	0.549
CCTAACGGGTCACGAGGTTATAGCACGACGAGCG	4.74
ATACCAAGGTGATCGTGAGGTTGTTGATACTAAC	0.679
GCTGCTAGGTCAGGTTGCTCAGCTAACGGGTACG	0.0611
TTAGACAGGTGAAGGTAACTCAGGTACGCAGTCG	0.618
TCATATAGATAAACAGGTGAAAGTCCGTAAGTTA	1.18
TCAGACAGGTGAAGGTAAGTCAGGTACGCAGTCG	0.301
AGAATGAGGTTAAGATCAGGAAAACAGAATACAT	1.24
TCTTGTAGATCAATAGACGTTAAGAAAGTGCGCT	0.326
TAGACTAGGTCATTCAGGGGCCAGTATAGAAAGC	2.48
ATATGCAGGTTACATCCGGGTCATTCAGGCTATG	4.47
TCAGACACGTGAAGGTAACTCAGGTACGCAGTCG	0.881

From the supplement of paper PMC6555819
